# Test results taken from PubChem BioAssay (NCATS).
# Unmarked numbers belong to inactive results. Inconclusive results are not listed. Where a call stands in place of a potency, no number is given. The source made the active and inactive calls. Unless noted, the call rests on the fitted dose curve; in most records, active means well fitted curve in the direction sought with a large enough effect; inconclusive means small, poorly fitted or top-dose-only effect, or another doubt; inactive means no such curve, though single readings can be large; an effect the other way counts as inactive or inconclusive.
# Key:
# [1] = target: 3',5'-cyclic-AMP phosphodiesterase 4B (Homo sapiens) (UniProt Q07343); test: qHTS Assay for Inhibitors of PDE-IV (AID 607; active means well fitted activation curve with a large enough effect in the main read-out, with a control signal flat, not every such curve was filed as active)
# Outline: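 The readout is membrane depolarisation from a cAMP-sensing CNG channel, detected with a potential dye at ex 535/em 590. Cells were HEK293-derived (endogenous PDE-IV) at 1000 cells/well, titrated up to 22.9 uM final.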
# [2] = target: Guanine nucleotide-binding protein G(i) subunit alpha-1 (Homo sapiens) (UniProt P63096); test: qHTS Assay for Inhibitors of RGS12 GoLoco Motif Activity (Green Fluorophore) (AID 879);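 further: negative values mean loss of peptide binding seen as reduced polarization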
# Outline: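 A drop in FITC polarization marked displacement of the FITC-tagged RGS12 GoLoco peptide (10 nM) from Gαi1 (50 nM). Compounds were incubated 10 min at room temperature in Tris pH 7.5 buffer containing 150 mM NaCl, 0.1 mM GDP and 0.05% NP40; unlabeled peptide titration served as control.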
# [3] = target: Cytochrome P450 2C9 (Homo sapiens) (UniProt P11712); test: qHTS Assay for Inhibitors and Substrates of Cytochrome P450 2C9 (AID 883); further: nearly all actives have a fitted effect of over 60% in size; further: potency means the concentration at half of the fitted maximal effect
# Outline: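 10nM CYP2C9 + 100uM Luciferin-H (=KM), 25mM KPO4; cpd 10 min 37C; NADPH regen, 60 min 37C; stop/detect with P450 Glo-Buffer 20 min; luminescence. Norm. to 57uM sulphaphenazole as full inhibition.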
# [4] = target: Cytochrome P450 3A4 (Homo sapiens) (UniProt P08684); test: qHTS Assay for Activators of Cytochrome P450 3A4 (AID 885); further: nearly all actives have a fitted effect of over 65% in size
# Outline: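 Activators are scored by enhanced luminescence from CYP3A4 conversion of luciferin-PPXE (25uM, equal to KM) to luciferin, after 60 min at RT with an NADPH-regenerating system.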
# [5] = target: Cytochrome P450 2D6 (Homo sapiens) (UniProt P10635); test: qHTS Assay for Inhibitors and Substrates of Cytochrome P450 2D6 (AID 891); further: nearly all actives have a fitted effect of over 60% in size; further: potency means the concentration at half of the fitted maximal effect
# Outline: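 Luminescent read-out of luciferin formed by 5 nM human CYP2D6 demethylating 30 uM Luciferin-ME EGE (Km level) over 60 min at room temperature after NADPH regeneration addition. Data normalized to full inhibition by 1.43 uM quinidine.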
# [6] = qHTS Assay for Identification of Small Molecule Antagonists for NFkB Signaling Pathway (AID 895; active means well fitted inhibition curve with a large enough effect in the signal ratio, with a control signal flat, not every such curve was filed as active; the % refers to the signal ratio; further: potency means the concentration at half of the fitted maximal effect)
# Outline: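 ME-180 NFkB-bla cells (beta-lactamase under NFkB response element), plated overnight, treated with compound then 10 pM TNF alpha (about EC50) for 5 hrs at 37 C. LiveBLAzer FRET read at 460/530 nm emission, 405 nm excitation.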
# [7] = target: Cytochrome P450 3A4 (Homo sapiens) (UniProt P08684); test: qHTS Assay for Inhibitors and Substrates of Cytochrome P450 3A4 (AID 884); further: nearly all actives have a fitted effect of over 50% in size; further: potency means the concentration at half of the fitted maximal effect
# Outline: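 Luminescent readout of luciferin produced by CYP3A4 (20 nM) dealkylation of Luciferin-PPXE, 25 uM (its KM). NADPH-driven reaction ran 60 min at RT after 10 min compound preincubation; data scaled to 57 uM ketoconazole as 100% inhibition.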
# [8] = Cellular Toxicity (caspase-3) HepG2 (AID 654);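 further: cells exposed to compound for 16 hours before reading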
# Outline: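 Caspase 3/7 activation is measured as a luminescence increase (aminoluciferin substrate) after 16 h compound exposure of human hepatocarcinoma HepG2 cells. AC50 values are Hill fits, scaled between DMSO baseline and 100 uM tamoxifen stimulation.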
# [9] = Cellular Toxicity (caspase-3) Jurkat (AID 655);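 further: cells exposed to compound for 16 h at 37 °C before reading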
# Outline: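 qHTS in human Jurkat T-cell leukemia line: 16 hr compound treatment at 37 °C, caspase-3/7 activity measured by Caspase-Glo luminescence. AC50 derived from Hill equation.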
# [10] = Cellular Toxicity (caspase-3) HUV-EC-C (AID 656)
# Outline: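 Concentration-dependent caspase 3/7 induction was assessed in HUV-EC-C cells exposed for 16 hours. Data scaled between DMSO and tamoxifen (100 uM) controls.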
# [11] = Cellular Toxicity (caspase-3) SHSY5Y (AID 657);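 further: cells exposed to compound for 16 hours at 37 °C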
# Outline: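 Readout: caspase-cleaved peptide-aminoluciferin substrate driving luciferase light in SH-SY5Y neuroblastoma cells after 16 h treatment. Response normalized to DMSO and 10 uM staurosporine controls.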
# [12] = Cellular Toxicity (caspase-3) BJ (AID 658)
# Outline: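 qHTS, BJ fibroblasts, 1000 cells/well; 5 hr preincubation, 16 hr compound, 37 °C; Caspase-Glo 3/7 reagent, 1 hr RT; luminescence. DMSO = 0%, 10 uM staurosporine = 100%. Hill-equation AC50.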
# [13] = Cellular Toxicity (caspase-3) Mesangial (AID 660); conditions: Potency: caspase-3 activation;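 further: combined caspase 3 and 7 activity read by Caspase-Glo luminescence; cells exposed to compound for 16 h before the caspase read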
# Outline: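 Caspase 3/7 activation measured by Caspase-Glo 3/7 luminescence (20 min, room temperature) following 16 h exposure of mesangial cells (1000/well); AC50 from Hill-equation fit, normalized to DMSO and 100 uM tamoxifen.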
# [14] = Cellular Toxicity (caspase-3) SK-N-SH (AID 661)
# Outline: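 Caspase 3/7 activation was read by luminogenic substrate cleavage after 16 hour treatment of SK-N-SH cells. Signal was scaled between DMSO and 10 uM staurosporine, and concentration-response data were fitted with the Hill equation for AC50.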
# [15] = Cellular Toxicity (caspase-3) H-4-II-E (AID 663); conditions: H-4-II-E rat hepatoma, scaled: DMSO 0%, 100 µM tamoxifen 100%; at 92.2 µM (top of the series);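 further: cells exposed to compound for 16 hr before readout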
# Outline: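 H-4-II-E rat hepatoma, 1500 cells/well, 5 hr settle at 37 °C; compound 16 hr, 37 °C, complete medium; Caspase-Glo 3/7, 20 min RT; luminescence. DMSO = 0%, 100 uM tamoxifen = 100%; Hill-equation AC50.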
# [16] = Cellular Toxicity (caspase-3) Hek293 (AID 664); conditions: HEK293 caspase-3 activation, DMSO = 0%, 100 µM tamoxifen = 100%; at 92.2 µM (top of the series);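 further: cells exposed to compound for 16 h at 37 °C before readout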
# Outline: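 Concentration-response qHTS: caspase 3/7 activation measured by luminescent aminoluciferin substrate cleavage after 16 h compound exposure of Hek 293 cells. AC50 from Hill equation, with DMSO as basal and 100 uM tamoxifen as 100%.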
# [17] = Cellular Toxicity (caspase-3) N2a (AID 665); conditions: Potency: caspase-3 activation;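 further: compound exposure lasted 16 h at 37 °C before readout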
# Outline: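 Caspase-3/7 activation measured as luminescence from Caspase-Glo reagent (1 h, room temperature) after 16 h compound exposure of mouse N2a cells. AC50 values from Hill-equation concentration-response, scaled between DMSO and 10 uM staurosporine.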
# [18] = Cellular Toxicity (caspase-3) NIH 3T3 (AID 666)
# Outline: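 Caspase-Glo 3/7 luminescence reported caspase activation in 1000 NIH 3T3 cells/well after 16 h compound exposure at 37 C. DMSO set basal and 100 uM tamoxifen set 100% stimulation; concentration-response modeled with the Hill equation for AC50.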
# [19] = Cellular Toxicity (caspase-3) Renal Proximal Tubule (AID 667); conditions: Potency: caspase-3 activation;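 further: cells exposed to compound for 16 hours at 37 °C before detection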
# Outline: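 Caspase-Glo 3/7 read-out, rat primary kidney proximal tubule cells. Compound exposure 16 h, 37 °C; detection after 1 h at RT. Activity scaled to DMSO and 10 uM staurosporine.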
# Chain of Guanine nucleotide-binding protein G(i) subunit alpha-1 (Homo sapiens) (P63096 whole entry, looked up): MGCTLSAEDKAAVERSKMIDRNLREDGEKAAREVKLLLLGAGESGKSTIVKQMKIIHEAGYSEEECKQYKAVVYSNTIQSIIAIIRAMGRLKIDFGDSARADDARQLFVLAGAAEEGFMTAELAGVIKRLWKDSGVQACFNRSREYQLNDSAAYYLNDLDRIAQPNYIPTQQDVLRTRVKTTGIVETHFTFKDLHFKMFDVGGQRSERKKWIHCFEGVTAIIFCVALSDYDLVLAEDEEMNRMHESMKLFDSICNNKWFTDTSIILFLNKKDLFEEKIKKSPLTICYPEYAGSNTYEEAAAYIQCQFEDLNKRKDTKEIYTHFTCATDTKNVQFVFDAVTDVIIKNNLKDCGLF
# Chain of Cytochrome P450 3A4 (Homo sapiens) (P08684 whole entry, looked up): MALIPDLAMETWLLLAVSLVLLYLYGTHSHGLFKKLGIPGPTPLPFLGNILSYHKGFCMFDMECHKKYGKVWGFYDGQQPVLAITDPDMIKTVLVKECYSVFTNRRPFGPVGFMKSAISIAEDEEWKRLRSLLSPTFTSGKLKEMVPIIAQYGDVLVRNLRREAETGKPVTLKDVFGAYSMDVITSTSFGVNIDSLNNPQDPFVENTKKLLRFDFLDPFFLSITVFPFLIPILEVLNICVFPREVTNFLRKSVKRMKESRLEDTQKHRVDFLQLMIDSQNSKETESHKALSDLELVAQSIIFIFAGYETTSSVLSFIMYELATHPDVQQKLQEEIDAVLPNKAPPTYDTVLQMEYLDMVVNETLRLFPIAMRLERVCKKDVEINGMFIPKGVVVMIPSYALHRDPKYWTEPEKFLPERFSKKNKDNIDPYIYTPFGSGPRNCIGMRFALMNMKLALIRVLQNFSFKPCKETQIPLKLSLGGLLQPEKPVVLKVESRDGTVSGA
# Chain of 3',5'-cyclic-AMP phosphodiesterase 4B (Homo sapiens) (Q07343 whole entry, looked up): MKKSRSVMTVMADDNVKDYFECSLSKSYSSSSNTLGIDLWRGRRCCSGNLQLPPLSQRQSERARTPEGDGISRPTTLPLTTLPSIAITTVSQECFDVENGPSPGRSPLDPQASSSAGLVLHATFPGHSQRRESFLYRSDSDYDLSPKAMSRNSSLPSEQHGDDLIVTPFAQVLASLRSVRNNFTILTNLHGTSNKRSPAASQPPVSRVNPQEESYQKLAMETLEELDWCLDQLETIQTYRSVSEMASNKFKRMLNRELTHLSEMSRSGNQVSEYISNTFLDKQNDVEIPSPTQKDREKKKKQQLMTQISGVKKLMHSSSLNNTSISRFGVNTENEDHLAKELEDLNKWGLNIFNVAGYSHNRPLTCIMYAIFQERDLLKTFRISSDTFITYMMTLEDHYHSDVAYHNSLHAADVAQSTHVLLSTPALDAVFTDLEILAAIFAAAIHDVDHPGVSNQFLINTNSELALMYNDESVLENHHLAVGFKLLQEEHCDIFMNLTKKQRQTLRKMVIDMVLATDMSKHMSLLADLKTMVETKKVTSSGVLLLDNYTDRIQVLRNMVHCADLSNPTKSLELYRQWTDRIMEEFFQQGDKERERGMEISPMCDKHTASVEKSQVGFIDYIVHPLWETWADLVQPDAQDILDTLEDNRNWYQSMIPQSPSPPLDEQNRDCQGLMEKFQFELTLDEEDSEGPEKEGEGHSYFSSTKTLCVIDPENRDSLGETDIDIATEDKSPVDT
# Chain of Cytochrome P450 2D6 (Homo sapiens) (P10635 whole entry, looked up): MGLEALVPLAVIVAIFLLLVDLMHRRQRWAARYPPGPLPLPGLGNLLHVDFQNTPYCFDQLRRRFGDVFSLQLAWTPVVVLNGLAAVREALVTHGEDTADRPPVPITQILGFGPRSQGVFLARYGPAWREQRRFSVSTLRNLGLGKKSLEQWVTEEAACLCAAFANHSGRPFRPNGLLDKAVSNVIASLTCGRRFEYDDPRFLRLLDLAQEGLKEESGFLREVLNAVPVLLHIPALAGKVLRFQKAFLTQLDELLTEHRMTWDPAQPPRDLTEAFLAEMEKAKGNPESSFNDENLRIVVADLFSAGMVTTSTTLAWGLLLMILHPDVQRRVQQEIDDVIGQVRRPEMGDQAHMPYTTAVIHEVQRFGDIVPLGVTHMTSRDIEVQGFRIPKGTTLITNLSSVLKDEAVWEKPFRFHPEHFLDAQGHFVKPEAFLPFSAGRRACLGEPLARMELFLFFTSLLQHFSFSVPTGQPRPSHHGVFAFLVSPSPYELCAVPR
# Chain of Cytochrome P450 2C9 (Homo sapiens) (P11712 whole entry, looked up): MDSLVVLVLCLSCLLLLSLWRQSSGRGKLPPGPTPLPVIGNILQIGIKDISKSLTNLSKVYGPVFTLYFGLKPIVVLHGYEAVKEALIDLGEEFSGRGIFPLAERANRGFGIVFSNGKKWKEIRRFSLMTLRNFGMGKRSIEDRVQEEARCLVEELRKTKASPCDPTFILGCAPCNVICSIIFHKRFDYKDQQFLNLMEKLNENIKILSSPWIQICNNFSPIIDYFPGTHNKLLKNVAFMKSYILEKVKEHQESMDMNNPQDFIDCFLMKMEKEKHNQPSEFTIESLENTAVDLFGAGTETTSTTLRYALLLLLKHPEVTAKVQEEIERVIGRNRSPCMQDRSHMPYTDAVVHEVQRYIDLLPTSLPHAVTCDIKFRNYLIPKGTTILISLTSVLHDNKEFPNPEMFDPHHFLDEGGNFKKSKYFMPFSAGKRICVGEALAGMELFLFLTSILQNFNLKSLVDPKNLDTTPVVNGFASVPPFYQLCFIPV
smiles,measurement,setting,value
N#C/C(=C\c1ccc(O)c(O)c1)C(=O)NCc1ccccc1,outcome,[1],inactive
same,outcome,[2],inactive
same,Potency,[3],inactive
same,Potency,[4],inactive
same,Potency,[5],inactive
NCCCS(=O)(=O)O,outcome,[1],inactive
same,outcome,[2],inactive
CCCCN1CCC(n2c(=O)[nH]c3ccccc32)CC1,outcome,[1],inactive
same,outcome,[2],inactive
same,Potency,[3],inactive
same,Potency,[5],3.16 µM (active)
same,Potency,[6],inactive
NCCCCC(=O)O,outcome,[1],inactive
same,outcome,[2],inactive
same,Potency,[7],inactive
same,Potency,[5],inactive
Oc1cc2c(cc1O)CN(C(=S)NCCc1ccc(Cl)cc1)CCC2,outcome,[1],inactive
same,outcome,[2],inactive
same,Potency,[7],3.16 µM (active)
same,Potency,[4],inactive
O=C(O)c1cc(=O)c2ccccc2[nH]1,outcome,[1],inactive
same,outcome,[2],inactive
CN1CCc2ccccc2Cc2[nH]c3ccccc3c2CC1,outcome,[1],inactive
same,outcome,[2],inactive
CCCn1c(=O)c2[nH]c(-c3ccc(OCC(=O)NCCN)cc3)nc2n(CCC)c1=O,outcome,[1],inactive
same,outcome,[2],inactive
same,Potency,[7],2.51 µM (active)
same,Potency,[4],inactive
Cn1cc(C2=C(c3ccc(Cl)cc3Cl)C(=O)NC2=O)c2ccccc21,outcome,[1],inactive
same,outcome,[2],inactive
same,Potency,[3],10 µM (active)
same,Potency,[7],2 µM (active)
same,Potency,[4],inactive
COc1ccccc1N1CCN(CCCCNS(=O)(=O)c2cccc3c(N(C)C)cccc23)CC1,outcome,[1],inactive
same,outcome,[2],inactive
same,Potency,[7],2.51 µM (active)
same,Potency,[4],inactive
CC(C)NC[C@H](O)COc1cccc2[nH]ccc12,outcome,[1],inactive
same,outcome,[2],inactive
N.N.O=C(O)C1(C(=O)O)CCC1.[Pt],outcome,[1],inactive
same,outcome,[2],inactive
same,Potency,[3],3.98 µM (active)
same,Potency,[7],inactive
same,Potency,[4],inactive
O=C1NC(O)=NC1(c1ccccc1)c1ccccc1,outcome,[1],inactive
same,outcome,[2],inactive
N[C@H](CCCP(=O)(O)O)C(=O)O,outcome,[1],inactive
same,outcome,[2],inactive
same,Potency,[3],inactive
same,Potency,[5],inactive
CC(C(=O)O)c1ccc(C(=O)c2cccs2)cc1 (stereo unspecified),Potency,[7],inactive
Cc1ccc(C(=O)c2ccc(CC(=O)O)n2C)cc1,outcome,[1],inactive
same,Potency,[7],inactive
Oc1c(Br)cc(Br)c2cccnc12,Potency,[7],inactive
CN(C)c1nc2c(Br)c(Br)c(Br)c(Br)c2[nH]1,outcome,[2],inactive
same,Potency,[7],20 µM (active)
same,Potency,[4],inactive
same,Potency,[6],0.501 µM (active)
Nc1cc(-c2ccncc2)c[nH]c1=O,outcome,[1],inactive
same,Potency,[4],inactive
O=c1cc(-c2ccccc2)oc2c(O)c(O)ccc12,Potency,[4],inactive
CNCC[C@H](Oc1ccc(C(F)(F)F)cc1)c1ccccc1,outcome,[2],inactive
same,outcome,[3],inactive
O=C(O)c1ccccc1Nc1cccc(C(F)(F)F)c1,Potency,[7],inactive
O=c1cc(-c2ccccc2)oc2ccccc12,Potency,[8],inactive
same,Potency,[9],inactive
same,outcome,[10],inactive
same,outcome,[11],inactive
same,outcome,[12],inactive
same,Potency,[13],inactive
same,Potency,[14],inactive
same,caspase-3 activation,[15],-0.716%
same,caspase-3 activation,[16],-5.01%
same,Potency,[17],inactive
same,Potency,[18],inactive
same,Potency,[19],inactive
